# Reference: PubChem BioAssay AID2427 (National Center for Advancing Translational Sciences (NCATS), 2010)
# Active and inactive are the calls of the source.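 Rule for the calls: active = melting temperature shift above 3 C; inconclusive = shift above 1 C but not above 3 C; inactive = the rest.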
# Target: 15-hydroxyprostaglandin dehydrogenase [NAD(+)] (Homo sapiens) (UniProt P15428)
# Assay: Thermal Shift Assay for Inhibitors of HPGD (15-Hydroxyprostaglandin Dehydrogenase)
# Conditions: Recombinant HPGD thermal shift, SYPRO orange DSF, at 250 µM, stronger effect = higher value
# Procedure: Assay Overview: Human 15-Hydroxyprostaglandin dehydrogenase (HPGD) catalyzes the inactivation of prostaglandin E2, and plays a major role in cancer biology by antagonizing the oncogenic potential of cyclooxygenase type 2 (COX2). Studies to assess the stability of human 15-PGDH in presence of compounds was performed as described (Niesen et al., 2007) with variations. References 1. Myung SJ, Rerko RM, Yan M, Platzer P, Guda K, Dotson A, Lawrence E, Dannenberg AJ, Lovgren AK, Luo G, Pretlow TP, Newman RA, Willis J, Dawson D, Markowitz SD. 15-Hydroxyprostaglandin dehydrogenase is an in vivo suppressor of colon tumorigenesis. Proc Natl Acad Sci U S A. 2006 Aug 8;103(32):12098-102. 2. Yan M, Rerko RM, Platzer P, Dawson D, Willis J, Tong M, Lawrence E, Lutterbaugh J, Lu S, Willson JK, Luo G, Hensold J, Tai HH, Wilson K, Markowitz SD. 15-Hydroxyprostaglandin dehydrogenase, a COX-2 oncogene antagonist, is a TGF-beta-induced suppressor of human gastrointestinal cancers. Proc Natl Acad Sci U S A. 2004 Dec 14;101(50):17468-73. 3. Yang L, Amann JM, Kikuchi T, Porta R, Guix M, Gonzalez A, Park KH, Billheimer D, Arteaga CL, Tai HH, Dubois R, Carbone DP, Johnson DH. Inhibition of Epidermal Growth Factor Receptor Signaling Elevates 15-Hydroxyprostaglandin Dehydrogenase in Non-Small-Cell Lung Cancer. Cancer Res. 2007 Jun 15;67(12):5587-5593. 4. Niesen FH, Berglund H, Vedadi M: The use of differential scanning fluorimetry to detect ligand interactions that promote protein stability. Nature protocols 2007; 2:2212-2221 NIH Chemical Genomics Center [NCGC] Structural Genomics Consortium [SGC]
# HPGD was diluted to a final assay concentration of 1 uM in 100 mM Tris buffer, pH 8.0, containing 0.01% Tween-20 and 1:1000 SYPRO orange dye. The final assay volume is 10 ul, with or without 200 uM of either NAD+ or NADH. Compounds were added 1:5 from appropriate stock solutions in 10% (v/v) DMSO to comprise either 50 or 250 uM final concentrations. Heat denaturation curves were recorded using a RT-PCR instrument (Mx3005p, Agilent) applying a temperature gradient of 2 degree C/min. Analysis of the data was performed using DSF Analysis vers. 2.5 (ftp://ftp.sgc.ox.ac.uk/pub/biophysics) and Prism 5.0 (GraphPad Software, Inc.)
# Sequence of 15-hydroxyprostaglandin dehydrogenase [NAD(+)] (Homo sapiens) (P15428 whole entry, looked up): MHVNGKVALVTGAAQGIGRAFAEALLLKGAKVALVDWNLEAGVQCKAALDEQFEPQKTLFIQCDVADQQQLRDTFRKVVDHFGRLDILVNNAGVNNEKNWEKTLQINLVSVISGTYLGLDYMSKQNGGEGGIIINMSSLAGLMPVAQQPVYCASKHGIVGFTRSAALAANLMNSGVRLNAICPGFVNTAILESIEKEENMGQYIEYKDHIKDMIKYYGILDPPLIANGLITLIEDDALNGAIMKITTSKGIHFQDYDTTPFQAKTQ
row,Structure (SMILES),thermal shift (delta Tm)
1,COCCNC(=O)c1nc2c(nnn2Cc2cc(C)ccc2C)c(=O)[nH]1,8.9 C (active)
2,CCN(CC)C(=O)c1sc2nc(-c3cccs3)cc(-c3ccc(Cl)cc3)c2c1N,0.9 C (inactive)
3,O=C(CSc1nc2ncc(Br)cc2[nH]1)c1cccc([N+](=O)[O-])c1,6.9 C (active)
4,Cc1ccc(C)c(Cn2nnc3c(=O)[nH]c(C(=O)NCc4ccco4)nc32)c1,7.5 C (active)
5,COCCNC(=O)C1CCC(Cn2c(=S)[nH]c3ccccc3c2=O)CC1 (stereo not given),3.7 C (active)
6,Cc1ccc(-c2n[nH]c(=S)n2/N=C/C=C\c2ccccc2[N+](=O)[O-])cc1,4.5 C (active)
7,O=C(c1ccc2c(c1)OCO2)N1CCc2ccccc2C1,3.3 C (active)
8,Fc1ccccc1CSc1nc2ncc(Br)cc2[nH]1,7.6 C (active)
9,Cc1cccc(-n2cnc3cc(C(=O)N4CCCCC4)ccc32)c1,7.3 C (active)
10,COc1ccc(-c2cc(C(F)(F)F)n3nc(C(=O)N4CCCCC4)cc3n2)cc1OC,3.9 C (active)
11,O=C(c1ccc(COc2ccccc2Br)cc1)N1CCCCC1,7.1 C (active)
12,O=C(c1ccc(N2C(=O)C3CC=C(Cl)CC3C2=O)cc1)N1CCCCC1 (stereo not given),3 C (active)
13,COc1ccc2cc(C(=O)N3CCCCCC3)sc(=O)c2c1OC,3.2 C (active)
14,O=C(CCc1ccc(Oc2cc([N+](=O)[O-])cc([N+](=O)[O-])c2)cc1)N1CCCCC1,3.1 C (active)
15,Cc1cc(-c2nnc3n2CCCCC3)c(C)n1-c1ccccc1,5 C (active)
16,O=c1[nH]c(SCc2ccccc2Cl)nc2c1CCC2,9.2 C (active)
17,COc1ccc(OC)c(C(=O)c2ccc(C(=O)N3CCCCC3)cc2)c1,3 C (active)
18,O=C(CSc1nc(-c2ccccc2)nn1C(=O)c1ccccc1)Nc1cccc([N+](=O)[O-])c1,4 C (active)
19,Cc1ccccc1CSc1nc2ccccc2c(=O)[nH]1,6.1 C (active)
20,O=C(C1CCC(Cn2c(=S)[nH]c3ccccc3c2=O)CC1)N1CCOCC1 (stereo not given),6 C (active)

# Same assay, conditions: Recombinant HPGD thermal shift, SYPRO orange DSF, measured here: delta Tm with NADH cofactor, at 250 µM, stronger effect = higher value
row,Structure (SMILES),thermal shift (delta Tm) [C]
1,COCCNC(=O)c1nc2c(nnn2Cc2cc(C)ccc2C)c(=O)[nH]1,6.6
2,CCN(CC)C(=O)c1sc2nc(-c3cccs3)cc(-c3ccc(Cl)cc3)c2c1N,2.9
3,O=C(CSc1nc2ncc(Br)cc2[nH]1)c1cccc([N+](=O)[O-])c1,1.7
4,Cc1ccc(C)c(Cn2nnc3c(=O)[nH]c(C(=O)NCc4ccco4)nc32)c1,4.8
5,COCCNC(=O)C1CCC(Cn2c(=S)[nH]c3ccccc3c2=O)CC1 (stereo not given),4.7
6,Cc1ccc(-c2n[nH]c(=S)n2/N=C/C=C\c2ccccc2[N+](=O)[O-])cc1,0.2
7,O=C(c1ccc2c(c1)OCO2)N1CCc2ccccc2C1,4.4
8,Fc1ccccc1CSc1nc2ncc(Br)cc2[nH]1,1.5
9,Cc1cccc(-n2cnc3cc(C(=O)N4CCCCC4)ccc32)c1,13.5
10,COc1ccc(-c2cc(C(F)(F)F)n3nc(C(=O)N4CCCCC4)cc3n2)cc1OC,9.6
11,O=C(c1ccc(COc2ccccc2Br)cc1)N1CCCCC1,10.6
12,O=C(c1ccc(N2C(=O)C3CC=C(Cl)CC3C2=O)cc1)N1CCCCC1 (stereo not given),6.1
13,COc1ccc2cc(C(=O)N3CCCCCC3)sc(=O)c2c1OC,7.8
14,O=C(CCc1ccc(Oc2cc([N+](=O)[O-])cc([N+](=O)[O-])c2)cc1)N1CCCCC1,7.9
15,Cc1cc(-c2nnc3n2CCCCC3)c(C)n1-c1ccccc1,10.5
16,O=c1[nH]c(SCc2ccccc2Cl)nc2c1CCC2,1.6
17,COc1ccc(OC)c(C(=O)c2ccc(C(=O)N3CCCCC3)cc2)c1,6.6
18,O=C(CSc1nc(-c2ccccc2)nn1C(=O)c1ccccc1)Nc1cccc([N+](=O)[O-])c1,-7.6
19,Cc1ccccc1CSc1nc2ccccc2c(=O)[nH]1,0.4
20,O=C(C1CCC(Cn2c(=S)[nH]c3ccccc3c2=O)CC1)N1CCOCC1 (stereo not given),3.9
